How the values were obtained:
[1] = target: T1, Inhibitor of nuclear factor kappa-B kinase subunit epsilon (Homo sapiens) (UniProt Q14164); settings: at 1 µM;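 also: reported values are averaged percent inhibition figures against human IKKε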
T1 sequence (whole entry): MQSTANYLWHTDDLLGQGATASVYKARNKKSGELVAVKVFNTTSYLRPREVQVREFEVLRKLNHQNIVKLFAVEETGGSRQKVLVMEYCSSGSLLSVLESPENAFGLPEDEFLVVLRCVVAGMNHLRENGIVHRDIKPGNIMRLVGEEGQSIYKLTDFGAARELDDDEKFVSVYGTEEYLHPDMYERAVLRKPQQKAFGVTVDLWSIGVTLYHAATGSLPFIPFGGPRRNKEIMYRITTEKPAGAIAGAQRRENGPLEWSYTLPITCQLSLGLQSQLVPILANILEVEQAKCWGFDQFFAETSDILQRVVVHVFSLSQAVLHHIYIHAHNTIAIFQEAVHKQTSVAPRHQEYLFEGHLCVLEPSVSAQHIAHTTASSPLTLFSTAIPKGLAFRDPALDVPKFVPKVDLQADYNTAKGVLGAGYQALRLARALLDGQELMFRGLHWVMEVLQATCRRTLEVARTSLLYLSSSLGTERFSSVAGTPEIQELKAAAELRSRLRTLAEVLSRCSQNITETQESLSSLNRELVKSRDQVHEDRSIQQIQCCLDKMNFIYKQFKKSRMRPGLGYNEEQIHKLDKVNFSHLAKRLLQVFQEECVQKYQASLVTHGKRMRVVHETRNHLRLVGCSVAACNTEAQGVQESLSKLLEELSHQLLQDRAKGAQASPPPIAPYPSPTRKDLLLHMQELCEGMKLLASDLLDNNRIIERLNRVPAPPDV

[2] = target: T2, Serine/threonine-protein kinase Nek1 (Homo sapiens) (UniProt Q96PY6); settings: at 0.1 µM
T2 sequence (whole entry): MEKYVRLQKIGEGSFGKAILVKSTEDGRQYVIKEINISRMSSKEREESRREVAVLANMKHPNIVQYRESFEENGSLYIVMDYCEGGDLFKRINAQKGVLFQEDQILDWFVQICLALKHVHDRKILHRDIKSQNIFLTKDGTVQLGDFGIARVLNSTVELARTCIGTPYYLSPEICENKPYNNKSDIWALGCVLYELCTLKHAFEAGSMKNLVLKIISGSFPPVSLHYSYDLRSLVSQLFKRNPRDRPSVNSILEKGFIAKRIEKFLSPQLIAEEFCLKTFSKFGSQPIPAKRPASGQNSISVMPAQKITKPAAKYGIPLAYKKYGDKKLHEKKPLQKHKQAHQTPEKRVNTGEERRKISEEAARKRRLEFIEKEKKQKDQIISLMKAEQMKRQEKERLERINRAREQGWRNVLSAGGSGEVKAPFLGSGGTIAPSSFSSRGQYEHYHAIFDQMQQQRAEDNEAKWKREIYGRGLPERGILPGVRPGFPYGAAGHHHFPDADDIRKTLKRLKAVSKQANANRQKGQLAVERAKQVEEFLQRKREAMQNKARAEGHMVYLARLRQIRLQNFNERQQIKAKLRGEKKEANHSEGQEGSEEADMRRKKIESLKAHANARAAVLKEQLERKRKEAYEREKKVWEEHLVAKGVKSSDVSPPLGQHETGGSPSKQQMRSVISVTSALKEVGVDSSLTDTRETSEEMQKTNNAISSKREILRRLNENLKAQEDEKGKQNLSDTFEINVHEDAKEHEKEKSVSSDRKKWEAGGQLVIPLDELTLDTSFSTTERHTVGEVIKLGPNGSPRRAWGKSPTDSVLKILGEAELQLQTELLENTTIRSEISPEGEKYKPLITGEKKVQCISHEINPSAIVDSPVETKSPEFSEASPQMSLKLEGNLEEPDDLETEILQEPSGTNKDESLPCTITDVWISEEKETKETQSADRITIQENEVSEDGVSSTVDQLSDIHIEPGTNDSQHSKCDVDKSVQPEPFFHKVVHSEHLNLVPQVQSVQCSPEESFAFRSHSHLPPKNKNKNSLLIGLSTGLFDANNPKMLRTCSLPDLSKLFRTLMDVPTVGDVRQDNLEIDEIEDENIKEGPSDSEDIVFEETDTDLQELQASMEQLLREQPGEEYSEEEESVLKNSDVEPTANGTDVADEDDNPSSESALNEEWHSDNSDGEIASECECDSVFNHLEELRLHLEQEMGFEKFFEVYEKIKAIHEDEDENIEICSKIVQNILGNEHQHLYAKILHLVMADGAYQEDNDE

[3] = target: T2, Serine/threonine-protein kinase Nek1 (Homo sapiens); settings: at 1 µM
[4] = target: T3, Serine/threonine-protein kinase Nek2 (Homo sapiens) (UniProt P51955); settings: at 0.1 µM
T3 sequence (whole entry): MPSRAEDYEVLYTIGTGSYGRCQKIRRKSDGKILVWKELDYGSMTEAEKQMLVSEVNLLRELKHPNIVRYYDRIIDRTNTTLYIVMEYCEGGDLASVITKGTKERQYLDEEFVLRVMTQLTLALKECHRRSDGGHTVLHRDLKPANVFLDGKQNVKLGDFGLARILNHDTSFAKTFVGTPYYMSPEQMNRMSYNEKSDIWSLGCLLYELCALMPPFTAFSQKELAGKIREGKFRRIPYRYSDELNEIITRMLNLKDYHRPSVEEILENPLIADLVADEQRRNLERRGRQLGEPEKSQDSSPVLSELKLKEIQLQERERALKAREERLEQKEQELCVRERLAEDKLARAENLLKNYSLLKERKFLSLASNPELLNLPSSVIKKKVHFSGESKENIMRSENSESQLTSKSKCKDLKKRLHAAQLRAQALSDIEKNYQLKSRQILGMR

[5] = target: T3, Serine/threonine-protein kinase Nek2 (Homo sapiens); settings: at 1 µM
[6] = target: Serine/threonine-protein kinase Nek6 (Homo sapiens) (UniProt Q9HC98); settings: at 0.1 µM
[7] = target: Serine/threonine-protein kinase Nek6 (Homo sapiens) (UniProt Q9HC98); settings: at 1 µM
[8] = target: Serine/threonine-protein kinase Nek7 (Homo sapiens) (UniProt Q8TDX7); settings: at 0.1 µM
[9] = target: Serine/threonine-protein kinase Nek7 (Homo sapiens) (UniProt Q8TDX7); settings: at 1 µM
[10] = target: T4, Serine/threonine-protein kinase Nek9 (Homo sapiens) (UniProt Q8TD19); settings: at 0.1 µM;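 also: reported value is the mean percent inhibition of NEK9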
T4 sequence (whole entry): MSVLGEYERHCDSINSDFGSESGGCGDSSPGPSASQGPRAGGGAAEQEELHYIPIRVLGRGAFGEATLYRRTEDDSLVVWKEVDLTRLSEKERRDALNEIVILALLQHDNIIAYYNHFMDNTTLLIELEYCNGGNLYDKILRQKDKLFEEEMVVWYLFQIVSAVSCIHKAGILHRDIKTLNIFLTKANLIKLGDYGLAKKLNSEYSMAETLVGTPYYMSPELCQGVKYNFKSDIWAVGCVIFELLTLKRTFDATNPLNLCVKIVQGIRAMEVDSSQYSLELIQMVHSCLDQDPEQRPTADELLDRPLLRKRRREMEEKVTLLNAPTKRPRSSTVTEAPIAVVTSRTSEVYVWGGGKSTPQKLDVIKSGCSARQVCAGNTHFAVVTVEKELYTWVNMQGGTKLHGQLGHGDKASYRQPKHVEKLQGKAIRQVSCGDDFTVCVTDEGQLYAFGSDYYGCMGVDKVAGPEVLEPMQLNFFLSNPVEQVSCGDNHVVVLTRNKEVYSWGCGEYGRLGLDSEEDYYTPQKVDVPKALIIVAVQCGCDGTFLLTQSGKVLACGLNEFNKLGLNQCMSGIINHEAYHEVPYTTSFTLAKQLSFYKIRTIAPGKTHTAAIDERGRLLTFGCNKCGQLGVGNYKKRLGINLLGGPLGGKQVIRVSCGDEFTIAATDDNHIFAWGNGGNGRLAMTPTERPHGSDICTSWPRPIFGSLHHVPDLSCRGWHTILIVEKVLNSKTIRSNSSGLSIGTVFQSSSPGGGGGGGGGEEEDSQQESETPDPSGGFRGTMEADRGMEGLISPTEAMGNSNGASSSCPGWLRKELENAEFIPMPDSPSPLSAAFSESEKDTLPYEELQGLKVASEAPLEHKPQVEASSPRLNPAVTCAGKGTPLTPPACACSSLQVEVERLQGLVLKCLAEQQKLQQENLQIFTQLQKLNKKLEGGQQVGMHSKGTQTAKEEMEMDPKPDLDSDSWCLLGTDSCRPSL

Serine/threonine-protein kinase Nek7 (Homo sapiens), sequence (Q8TDX7 whole entry, looked up): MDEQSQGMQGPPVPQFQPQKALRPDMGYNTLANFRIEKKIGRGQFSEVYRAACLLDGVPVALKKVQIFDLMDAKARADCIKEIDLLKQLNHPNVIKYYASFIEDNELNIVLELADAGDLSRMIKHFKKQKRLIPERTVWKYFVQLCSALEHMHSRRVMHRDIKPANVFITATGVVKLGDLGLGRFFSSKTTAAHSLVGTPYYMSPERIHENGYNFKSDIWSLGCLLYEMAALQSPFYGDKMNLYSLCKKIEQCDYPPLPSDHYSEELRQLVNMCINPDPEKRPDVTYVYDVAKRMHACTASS
Serine/threonine-protein kinase Nek6 (Homo sapiens), sequence (Q9HC98 whole entry): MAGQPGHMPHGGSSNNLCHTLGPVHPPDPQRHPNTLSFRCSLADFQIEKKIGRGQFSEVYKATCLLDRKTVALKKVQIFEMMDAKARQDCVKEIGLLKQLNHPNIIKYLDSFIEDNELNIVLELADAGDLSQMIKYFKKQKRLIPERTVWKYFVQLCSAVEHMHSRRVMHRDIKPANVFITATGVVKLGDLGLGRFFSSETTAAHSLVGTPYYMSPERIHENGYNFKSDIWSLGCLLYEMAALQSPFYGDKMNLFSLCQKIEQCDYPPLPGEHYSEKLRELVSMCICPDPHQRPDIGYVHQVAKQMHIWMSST

Cc1cc(O)cc(C)c1/C=C/c1cncc(C(=O)OC(C)(C)C)c1
inhibition [1]: 91.7% | inhibition [2]: 2.47% | inhibition [3]: 4.15% | inhibition [4]: 3.29% | inhibition [5]: 2.53% | inhibition [6]: 1.87% | inhibition [7]: 2.59% | inhibition [8]: -2.32% | inhibition [9]: 3.53% | inhibition [10]: 8.55%

— ChEMBL document CHEMBL1961873, “Compounds: GSK PKIS; Assays: Nanosyn kinase panel” (2012)
